Records with an inconclusive call do not appear. Activity calls are given as the source filed them. The call rests on the fitted dose curve; in most records, active means well fitted curve in the direction sought with a large enough effect; inconclusive means small, poorly fitted or top-dose-only effect, or another doubt; inactive means no such curve, though single readings can be large; an effect the other way counts as inactive or inconclusive.
Experiments:
[1] = system: MCC-13; assay: qHTS assay to identify novel small-molecules to repurpose for Merkel cell carcinoma treatment (AID 1296009); conditions: MCC and control cell lines, CellTiter-Glo viability, 72 h; series mostly up to 46 µM; further: nearly all actives have a fitted effect of over 60% in size
Method in brief: (§1)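 After compound transfer in DMSO, plates were kept 72 hr at 37 degree celsius. Luminescent ATP signal from CellTiter-Glo served as viability measure, normalized against DMSO and no-cell controls.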

[2] = system: MCC-26; assay: as above; conditions: MCC and control cell lines, CellTiter-Glo viability, 72 h; series mostly up to 46 µM
Method in brief: as §1

[3] = system: MKL-1; assay: as above; conditions: MCC and control cell lines, CellTiter-Glo viability, 72 h; series mostly up to 46 µM
Method in brief: as §1

[4] = system: MKL-2; assay: as above; conditions: MCC and control cell lines, CellTiter-Glo viability, 72 h; series mostly up to 46 µM
Method in brief: as §1

[5] = system: WaGa; assay: as above; conditions: MCC and control cell lines, CellTiter-Glo viability, 72 h; series mostly up to 46 µM
Method in brief: as §1

[6] = system: CASKI; assay: Primary qHTS to identify gynecologic anti-cancer compounds using libraries of approved drugs and bioactive compounds (AID 1345084); conditions: Gynecologic cancer cell panel viability, ATPlite luminescence, 48 h; series mostly up to 57.5 µM; further: nearly all actives have a fitted effect of over 55% in size
Method in brief: (§2)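 Cell viability after 48 h drug treatment, ATPlite luminescence readout; five doses.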

[7] = system: Hek293T; assay: as above; conditions: Gynecologic cancer cell panel viability, ATPlite luminescence, 48 h, control line for the selectivity index; series mostly up to 57.5 µM
Method in brief: as §2

[8] = system: OV90; assay: as above; conditions: Gynecologic cancer cell panel viability, ATPlite luminescence, 48 h; series mostly up to 57.5 µM
Method in brief: as §2

[9] = system: PA-1; assay: as above; conditions: Gynecologic cancer cell panel viability, ATPlite luminescence, 48 h; series mostly up to 57.5 µM
Method in brief: as §2

[10] = system: Tov-21-G; assay: as above; conditions: Gynecologic cancer cell panel viability, ATPlite luminescence, 48 h; series mostly up to 57.5 µM
Method in brief: as §2

[11] = system: NIH3T3; assay: qHTS assay to identify novel small-molecules to repurpose for Merkel cell carcinoma treatment (AID 1296009); conditions: MCC and control cell lines, CellTiter-Glo viability, 72 h; series mostly up to 44.8 µM; further: nearly all actives have a fitted effect of over 60% in size
Method in brief: as §1

[12] = system: UISO; assay: as above; conditions: MCC and control cell lines, CellTiter-Glo viability, 72 h; series mostly up to 46 µM
Method in brief: as §1

[13] = system: C33A; assay: Primary qHTS to identify gynecologic anti-cancer compounds using libraries of approved drugs and bioactive compounds (AID 1345084); conditions: Gynecologic cancer cell panel viability, ATPlite luminescence, 48 h; series mostly up to 57.5 µM; further: nearly all actives have a fitted effect of over 55% in size
Method in brief: as §2

[14] = system: Es-2; assay: as above; conditions: Gynecologic cancer cell panel viability, ATPlite luminescence, 48 h; series mostly up to 57.5 µM
Method in brief: as §2

[15] = system: HeLa; assay: as above; conditions: Gynecologic cancer cell panel viability, ATPlite luminescence, 48 h; series mostly up to 57.5 µM
Method in brief: as §2

[16] = system: JEG-3; assay: as above; conditions: Gynecologic cancer cell panel viability, ATPlite luminescence, 48 h; series mostly up to 57.5 µM
Method in brief: as §2

[17] = system: SKOV3; assay: as above; conditions: Gynecologic cancer cell panel viability, ATPlite luminescence, 48 h; series mostly up to 57.5 µM
Method in brief: as §2

[18] = system: Tov112D; assay: as above; conditions: Gynecologic cancer cell panel viability, ATPlite luminescence, 48 h; series mostly up to 57.5 µM
Method in brief: as §2

[19] = Drug repurposing screens with cells derived from glioblastoma tumor samples (AID 1345199); conditions: GBM patient neurospheres viability, ATP luminescence, 48 h; further: nearly all actives have a fitted effect of over 40% in size
Method in brief: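 Four patient lines of CD133+ GBM neurospheres were screened at several concentrations; hits were retested in those lines plus three slower-growing GBM lines, using 48-hour treatment and ATP-based viability.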

[20] = system: CAOV3; assay: Primary qHTS to identify gynecologic anti-cancer compounds using libraries of approved drugs and bioactive compounds (AID 1345084); conditions: Gynecologic cancer cell panel viability, ATPlite luminescence, 48 h; series mostly up to 57.5 µM; further: nearly all actives have a fitted effect of over 55% in size
Method in brief: as §2

[21] = at 45.9 µM (top of the series), tumour line B
[22] = at 45.9 µM (top of the series), tumour line D
[23] = at 46.1 µM (top of the series), tumour line C
[24] = at 20 µM (top of the series), tumour line C
On the % scale 0 is the no-effect control and ±100 the full control effect; potency means the concentration at half of the fitted maximal effect.

C[C@@H](O[C@H]1OCCN(Cc2n[nH]c(=O)[nH]2)[C@@H]1c1ccc(F)cc1)c1cc(C(F)(F)F)cc(C(F)(F)F)c1
inactive: Potency [1] | Potency [2] | Potency [3] | Potency [4] | Potency [5]

Nc1ncnc2c1c(-c1cccc(OCc3ccccc3)c1)cn2C1CC(CN2CCC2)C1 (stereo unspecified)
inactive: Potency [1] | Potency [2] | Potency [3] | Potency [4] | Potency [5]
active: Potency [6] 28.2 µM | Potency [7] 14.1 µM | Potency [8] 22.4 µM | Potency [9] 14.1 µM | Potency [10] 35.5 µM

COc1ccnc(CS(=O)c2nc3ccc(OC(F)F)cc3[nH]2)c1OC (stereo unspecified)
inactive: Potency [1] | Potency [2] | Potency [3] | Potency [11] | Potency [12] | Potency [5] | Potency [13] | Potency [6] | Potency [14] | Potency [15] | Potency [7] | Potency [16] | Potency [9] | Potency [17] | Potency [10] | Potency [18] | activity, negative = cell killing [19, 21] -25.5% | activity, negative = cell killing [19, 22] -22.5% | activity, negative = cell killing [19, 23] -15.1%

Fc1ccc(C(c2ccc(F)cc2)N2CCN(CC=Cc3ccccc3)CC2)cc1
inactive: Potency [1] | Potency [2] | Potency [3] | Potency [4] | Potency [12] | Potency [5] | activity, negative = cell killing [19, 23] -6.32%
active: Potency ([19]; tumour line A) 2.82 µM | Potency ([19]; tumour line D) 11.2 µM

CN[C@@H]1[C@@H](O)[C@@H](O[C@@H]2[C@@H](O)[C@H](O[C@H]3O[C@H](CN)[C@@H](O)[C@H](O)[C@@H]3O)[C@@H](N)C[C@@H]2NC(=O)[C@@H](O)CN)OC[C@]1(C)O
inactive: Potency [1] | Potency [2] | Potency [3] | Potency [11] | Potency [12] | Potency [5]

CCC(=O)NCC[C@@H]1CCc2ccc3c(c21)CCO3
inactive: Potency [1] | Potency [2] | Potency [3] | Potency [11] | Potency [12] | Potency [5]

CC(C)C[C@@H](C(=O)N[C@H](C(=O)OC1CCCC1)c1ccccc1)[C@H](O)C(=O)NO
active: Potency [4] 23.5 µM | Potency [5] 7.43 µM
inactive: Potency [1] | Potency [2] | Potency [3]

O=C(CC12CC3CC(CC(C3)C1)C2)Nc1cccc2nc(NCCNCCO)ccc12
inactive: Potency [1] | Potency [2] | Potency [3] | Potency [11] | Potency [12] | Potency [5] | Potency [13] | Potency [6] | Potency [14] | Potency [15] | Potency [7] | Potency [16] | Potency [8] | Potency [9] | Potency [17] | Potency [10] | Potency [18]

NCC1CCC(C(=O)O)CC1 (stereo unspecified)
inactive: Potency [1] | Potency [2] | Potency [3] | Potency [4] | Potency [12] | Potency [5] | activity, negative = cell killing [19, 24] 25.1% | activity, negative = cell killing ([19]; at 21.2 µM (top of the series), tumour line B) -5.15% | activity, negative = cell killing ([19]; at 21.2 µM (top of the series), tumour line D) -6.32% | activity, negative = cell killing ([19]; at 21.3 µM (top of the series), tumour line A) -17.9%

O=c1[nH]c(=O)n([C@H]2C[C@@H](O)[C@@H](CO)O2)cc1I
inactive: Potency [1] | Potency [2] | Potency [3] | Potency [4] | Potency [5]

CCCCc1ccc(NS(=O)(=O)c2ccc(C)c(C(=O)N3CCN(c4cccc(C)c4C)CC3)c2)cc1
inactive: Potency [1] | Potency [2] | Potency [3] | Potency [4] | Potency [5]

C[C@@H](O)[C@H]1C(=O)N2C(C(=O)OCOC(=O)C(C)(C)C)=C(SC3CN(C4=NCCS4)C3)[C@H](C)[C@H]12
inactive: Potency [1] | Potency [2] | Potency [3] | Potency [11] | Potency [12] | Potency [5]

N#CC1(c2cccc(C(=O)Nc3cc(Oc4ccc5nc(NC(=O)C6CC6)sc5n4)ccc3F)c2Cl)CC1
active: Potency [1] 16.6 µM | Potency [2] 11.8 µM | Potency [20] 11.2 µM | Potency [9] 10 µM | Potency [17] 20 µM | Potency [10] 3.98 µM | Potency [18] 5.62 µM
inactive: Potency [3] | Potency [4] | Potency [13] | Potency [15] | Potency [16]

C[C@]12CC[C@@H]3c4ccc(O)cc4CC[C@H]3[C@H]1[C@@H](O)[C@@H](O)[C@H]2O
inactive: Potency [1] | Potency [2] | Potency [3] | Potency [11] | Potency [12] | Potency [5]

CCCCCCCCCCCCCCCC(=O)O[C@H]1[C@@H](O)[C@@H](O)[C@@H]([C@H](NC(=O)[C@@H]2C[C@@H](CCC)CN2C)[C@H](C)Cl)O[C@@H]1SC
active: Potency ([19]; tumour line A) 17.8 µM
inactive: Potency [1] | Potency [2] | Potency [3] | Potency [11] | Potency [12] | Potency [5] | activity, negative = cell killing [19, 21] -20% | activity, negative = cell killing [19, 22] -15.1% | activity, negative = cell killing [19, 23] 10.8%

Clc1ccc(COC(Cn2ccnc2)c2ccc(Cl)cc2Cl)c(Cl)c1 (stereo unspecified)
inactive: Potency [1] | Potency [2] | Potency [3] | Potency [4] | activity, negative = cell killing [19, 24] -15.2%
active: Potency ([19]; tumour line A) 5.62 µM | Potency ([19]; tumour line D) 14.1 µM

CN(C)CC[C@H](CSc1ccccc1)Nc1ccc(S(=O)(=O)NC(=O)c2ccc(N3CCN(Cc4ccccc4-c4ccc(Cl)cc4)CC3)cc2)cc1[N+](=O)[O-]
active: Potency [3] 1.18 µM | Potency [4] 0.235 µM | Potency [5] 0.264 µM
inactive: Potency [1] | Potency [2]

CN1c2ccccc2C(=O)N2CCc3c([nH]c4ccccc34)C21 (stereo unspecified)
active: Potency [6] 7.08 µM | Potency [14] 14.1 µM | Potency [15] 7.94 µM | Potency [16] 3.98 µM | Potency [9] 7.08 µM | Potency [10] 8.91 µM | Potency [18] 3.55 µM
inactive: Potency [1] | Potency [2] | Potency [3] | Potency [4] | Potency [12] | Potency [5]
